Reference: PubChem BioAssay (Tox21)
Results filed as inconclusive are left out. Where a call stands in place of a potency, no number is given. Values without a mark were called inactive. The source made the active and inactive calls. Calls come from the whole dose curve; as a rule, active = well fitted activation curve with a large enough effect in the repeat runs; inconclusive = weak or mixed curves; inactive = flat fitted curve, though single readings scatter.

Test: A CellTox Green Cytotoxicity Assay to monitor cytotoxicity in HepG2 cells - 16 hour (AID 1224876); note: nearly all actives have a fitted effect of over 45% in size
Conditions: CellTox Green fluorescence; series mostly up to 76.8 µM
Text: National Center for Advancing Translational Sciences [NCATS]
NIH Chemical Genomics Center [NCGC]
U.S. Environmental Protection Agency [EPA]
National Institutes of Environmental Health Sciences [NIEHS]
National Toxicology Program [NTP]
Cell-based models are critical for drug discovery. Determining the natural cytotoxic effects resulting from test compounds is an essential research activity. A CellTox Green Cytotoxicity Assay to monitor cytotoxicity in real time of continues cell culture during 40 hours of the compound treatment was used to screen Tox21 10K library compounds in HepG2 cells. CellTox Green Cytotoxicity Assay is a nonlytic, homogeneous, biofluorescent method to measure cytotoxicity in cell culture after experimental manipulation. The assay system uses a proprietary asymmetric cyanine dye that is excluded from viable cells but preferentially stains the dead cell's DNA. […] Viable cells produce no appreciable increases in fluorescence. Therefore, the fluorescence signal produced by the binding interaction with dead cell DNA is proportional to cytotoxicity.
The mixture of HepG2 cell suspension and reagents were dispensed at 600cells/6 ul/well in 1536-well tissue culture treated black solid bottom plates using a Multidrop dispenser. After the assay plates were incubated at a 37 C/5% CO2 incubator for 5 hours, 23 nL of compounds dissolved in DMSO, positive and negative controls was transferred to the assay plate by a pintool work station. The plates were incubated at 37 C for 40 hours. The fluorescence intensity were measured at 0h, 8h, 16h, 24h, 32h and 40h time points using ViewLux plate reader during compound treatment.

| SMILES | Potency | cytotoxicity increase |
| --- | --- | --- |
| O=C(O)/C=C/c1ccccc1 | inactive |  |
| CNCc1ccccc1 | inactive |  |
| c1ccccc1 | inactive |  |
| CC(Cl)COP(=O)(OCC(C)Cl)OCC(C)Cl (stereo not given) | inactive |  |
| Cc1nc(C)nc(N2C[C@@H](C)N(c3ccnc([C@@H](C)O)n3)[C@@H](C)C2)n1 | inactive |  |
| O=P(O)(O)OCC(O)CO (stereo not given) | inactive |  |
| CCC(O)C(C)(C)C (stereo not given) | inactive |  |
| CCCO | inactive |  |
| NS(=O)(=O)c1cc2c(cc1Cl)NC(C(Cl)Cl)NS2(=O)=O (stereo not given) | inactive |  |
| OCCCCCCCl | inactive |  |
| CC(=O)OC[C@H]1O[C@@H](OC(C)=O)[C@H](OC(C)=O)[C@@H]1OC(C)=O | inactive |  |
| CC1=NN(c2ccc(S(=O)(=O)O)cc2)C(=O)C1N=Nc1ccccc1 (stereo not given) | inactive |  |
| C[CH2][Ge]([Cl])([CH2]C)[CH2]C | inactive |  |
| C[N+](C)(C)CC(O)CCl (stereo not given) | inactive |  |
| Oc1ccccc1Cc1ccccc1O | inactive |  |
| CCOC(=O)CC(CC(=O)OCC)(OC(C)=O)C(=O)OCC | inactive |  |
| C=CCCCCCCCCCCC |  | -0.067% [at 6.97 µM] |
| O=C(Nc1cccc(C2=NCCN2)c1)Nc1cccc(C2=NCCN2)c1 |  | -11.3% [at 15.8 µM] |
| O=C(O)CCNC(=O)c1ccccc1 | inactive |  |
| Cc1ncc([N+](=O)[O-])n1CC(O)CCl (stereo not given) | inactive |  |

| SMILES | Potency | cytotoxicity increase |
| --- | --- | --- |
| COc1ccc(N=Nc2cc(C)c(N=Nc3ccc(S(=O)(=O)O)cc3)cc2OC)cc1 | inactive |  |
| CC(C)COC(=O)/C=C/c1ccccc1 | inactive |  |
| O=S(=O)(O)SSS(=O)(=O)O | inactive |  |
| CC(C)(c1ccc(Oc2ccc3c(c2)C(=O)OC3=O)cc1)c1ccc(Oc2ccc3c(c2)C(=O)OC3=O)cc1 | inactive |  |
| CO[Si](CCCCl)(OC)OC | inactive |  |
| NC(=O)NC(=O)Cc1ccccc1 | inactive |  |
| O=C(O)c1c(Cl)ccc(Cl)c1Cl | inactive |  |
| O=C1CC[C@H](C(=O)N2CCCCC2)N1 | inactive |  |
| C1=C\CC/C=C\CC/1 | inactive |  |
| Nc1ccc(/C=C/c2ccc(N)cc2S(=O)(=O)O)c(S(=O)(=O)O)c1 |  | -10.5% [at 0.29 µM] |
| COc1cc(C=O)ccc1OC(=O)C(C)C | inactive |  |
| Cc1ccc2c(c1)c1c3n2CCNC3CCC1 (stereo not given) | inactive |  |
| Nc1c(NC/C=C\COc2cc(CN3CCCCC3)ccn2)c(=O)c1=O |  | -12.5% [at 15.8 µM] |
| C=CCOc1cc(Cl)ccc1C(=O)NCCN(CC)CC | inactive |  |
| Cc1c(C(C)C)c(=O)n(-c2ccccc2)n1C | inactive |  |
| O=[Si]=O | inactive |  |
| Nc1ccnc(=O)[nH]1 | inactive |  |
| COc1ccc(OC)c(NC(=O)CC(C)=O)c1 | inactive |  |
| O=S(=O)(O)CCO | inactive |  |
| CCCCOC(=O)[C@@H](C)Oc1ccc(Oc2ccc(C(F)(F)F)cn2)cc1 | inactive |  |
